Measurements: ChEMBL document CHEMBL3988442, “University of Dundee, Small-Polar-MMV Screening Library” (2021)

These compounds were tested against T1, Aspartate--tRNA(Asp/Asn) ligase (Mycobacterium tuberculosis (strain ATCC 25618 / H37Rv)) (UniProt P9WFW3) (assay: Assay for Asp RNA synthetase-1 from Mycobacterium tuberculosis). Conditions: 30 µM.
T1 sequence (whole entry): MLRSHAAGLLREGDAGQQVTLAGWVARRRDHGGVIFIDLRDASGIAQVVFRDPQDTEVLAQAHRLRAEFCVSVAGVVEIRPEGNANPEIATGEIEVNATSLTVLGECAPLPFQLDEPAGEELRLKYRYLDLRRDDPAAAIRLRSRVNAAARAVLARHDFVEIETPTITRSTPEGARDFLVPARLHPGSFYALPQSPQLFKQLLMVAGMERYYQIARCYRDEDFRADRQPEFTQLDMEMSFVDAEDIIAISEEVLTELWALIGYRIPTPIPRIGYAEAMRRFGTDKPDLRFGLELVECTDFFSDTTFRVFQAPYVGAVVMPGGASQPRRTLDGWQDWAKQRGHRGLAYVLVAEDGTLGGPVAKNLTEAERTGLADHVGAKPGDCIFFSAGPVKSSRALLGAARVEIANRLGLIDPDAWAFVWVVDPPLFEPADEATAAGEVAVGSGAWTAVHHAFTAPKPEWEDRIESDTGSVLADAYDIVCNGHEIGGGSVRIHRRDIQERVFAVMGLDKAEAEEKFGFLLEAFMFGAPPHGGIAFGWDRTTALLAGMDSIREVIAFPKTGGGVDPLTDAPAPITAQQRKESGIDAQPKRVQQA
Format: functional
Design: scale not given: in the data most compounds retested in dose-response had high values

Compound	Percent Effect
Cc1nn(C)cc1C(=O)N1C[C@H]2CC[C@@H]1CN(S(=O)(=O)N(C)C)C2	1.62%
Cc1nn(-c2ccccc2)c2c1C(c1ccc(C(=O)O)cc1)CC(=O)N2 (stereo not given)	1.57%
CCSCCC(=O)Nc1ncn(CC(=O)NCc2ccccc2)n1	-2.33%
CN(C)C(=O)CNC(=O)c1cc(Br)c2c(c1)OCCO2	3%
CC(Sc1nnnn1C1CCOCC1)C(=O)NC1CCCCC1 (stereo not given)	1.09%
O=C1N(Cc2cccc(F)c2F)CCCC1(O)CNC1CCCC1 (stereo not given)	-0.655%
Cc1ccc(N2CCCC(N(C)Cc3cc(C)no3)C2)nn1 (stereo not given)	-1.94%
c1cnn(Cc2nnc(C3CCN(C4CCOCC4)CC3)n2C2CC2)c1	-4.17%
Cc1ccc(C(=O)N2CCN(S(C)(=O)=O)CC2)cc1N1CCNC1=O	-4.61%
CCc1cc(N2CCSCC2)n2nc(C)c(C)c2n1	4.1%
Cc1nccn1CCC1CCCCN1C(=O)c1ccc2[nH]nnc2c1 (stereo not given)	1.02%
COc1ccc(NC(=O)CCC2CCCN(Cc3ncon3)C2)c(C)c1 (stereo not given)	1.11%
CCn1nc(C)c(CNC(=O)c2cn(CCC3CCCCN3)nn2)c1C (stereo not given)	0.0575%
CCc1nc(NS(=O)(=O)c2cc(C)ccc2F)no1	-2.52%
O=C1O[C@@H]2CN(Cc3cccc(F)c3)C[C@@H]2N1CCCN1CCOCC1	0.287%
COc1ccc(F)c(CN2CCC3(CCC(=O)N(CC(N)=O)C3)CC2)c1	-3.94%
CCNC(=O)c1cnc(Cc2ccc(F)cc2)s1	-3.94%
N#Cc1cccc(CS(=O)(=O)NCCC(O)c2ccccc2)c1 (stereo not given)	-1.46%
O=c1oc(-c2cccs2)nn1CC(O)c1ccccc1 (stereo not given)	1.71%
CN1C(=O)CC(C(=O)O)C12CCN(Cc1ccc(F)cc1Cl)CC2 (stereo not given)	-1.07%

Compound	Percent Effect
O=C(O)c1csc(S(=O)(=O)N2CCCc3ccc(F)cc32)c1	1.9%
CC(C)(C)N1CC(C(=O)N2CCN(CCn3cccc3)CC2)CC1=O (stereo not given)	1.18%
Cc1cc(F)ccc1CN1CCC(O)(CN2CCCCC2)C1 (stereo not given)	-0.747%
CCOc1cccc(C(C)NCc2ccc(OC)c(OC)c2OC)c1 (stereo not given)	-1.94%
O=C(NCc1ccncc1)N(Cc1ccccc1F)C1CC1	-1.67%
CCC(=O)NCc1cc(Br)c(OC)c(OC)c1	-1.55%
CCN(CC1CN(CCc2ccccn2)CCO1)c1cccnn1 (stereo not given)	-1%
Cc1cc(C(=O)NC2CCCN(c3ccccc3)C2=O)on1 (stereo not given)	0.287%
Cn1cccc1C1CCCN1C(=O)NCCCn1cccn1 (stereo not given)	-1%
CCCC(NC(=O)c1cc(C)ccc1C)c1nnn[nH]1 (stereo not given)	-2.52%
O=C(c1cncc(N2CCC3(CCNCC3)CC2)n1)N1CCCC1	-3.85%
CN(CCO)C(=O)c1coc(CN2CCN(c3ccccc3F)CC2)n1	-3.46%
O=C(CCc1c[nH]cn1)N1CC[C@@H](c2ccc3ccccc3c2)[C@H](O)C1	-0.632%
CSCC(=O)N1CCCC1c1noc(C2CC2)n1 (stereo not given)	0.839%
COc1ccccc1CN(C)c1nccc(-c2cn(C)nc2C)n1	-1.34%
O=C(O)C(c1ccc2c(c1)OCCO2)N1CCCCCC1 (stereo not given)	-3.23%
Cc1nn(CCO)c(C)c1CNC1CCc2c(Cl)cccc21 (stereo not given)	0.54%
CC(C)N1CCC(NCc2cccnc2N(C)C)CC1	-1.8%
Cn1c(C(=O)N2CCC(C(=O)N3CCCC3)CC2)c(Cl)c2ccccc21	-5.07%
COc1ccc(NC(=O)CCC2CCCN(Cc3ncon3)C2)cc1Cl (stereo not given)	-0.862%
